Experiment [1] in a line: Quantitative High-Throughput drug screen in 47 multiple myeloma cell lines against the NCATS MIPE library collection: LP1_DSMZ cell viability assay (AID 1918982). Also: nearly all actives have a fitted effect of over 35% in size. The method, boiled down: (§1)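 Inhibition of viability over 48 h was scored by ATP content (CellTiter-Glo) in 500-cell wells. Zero and full viability were defined by media-only and DMSO-only wells.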
Experiment [2] in a line: Quantitative High-Throughput drug screen in 47 multiple myeloma cell lines against the NCATS MIPE library collection: KMS28PE_JCRB cell viability assay (AID 1918983). Also: nearly all actives have a fitted effect of over 35% in size. The method, boiled down: as §1
A short description of experiment [3]: Quantitative High-Throughput drug screen in 47 multiple myeloma cell lines against the NCATS MIPE library collection: KMS34_JCRB cell viability assay (AID 1918985). Also: nearly all actives have a fitted effect of over 40% in size. In outline:
as §1

The nature of experiment [4]: Quantitative High-Throughput drug screen in 47 multiple myeloma cell lines against the NCATS MIPE library collection: OPM1_PLB cell viability assay (AID 1918989). Also: nearly all actives have a fitted effect of over 40% in size. In outline: as §1
Experiment [5] can be described thus: Quantitative High-Throughput drug screen in 47 multiple myeloma cell lines against the NCATS MIPE library collection: SKMM1_PLB cell viability assay (AID 1919863). Also: nearly all actives have a fitted effect of over 35% in size. As to viability: series mostly up to about 46 µM. Particulars: SKMM1 myeloma viability, CellTiter-Glo ATP, 48 h; viability: active compounds read low. The method, boiled down: as §1
A short description of experiment [6]: Quantitative High-Throughput drug screen in 47 multiple myeloma cell lines against the NCATS MIPE library collection: XG6_PLB cell viability assay (AID 1919865). Also: nearly all actives have a fitted effect of over 40% in size. In outline: as §1
A short description of experiment [7]: Quantitative High-Throughput drug screen in 47 multiple myeloma cell lines against the NCATS MIPE library collection: XG1_PLB cell viability assay (AID 1919866). Also: nearly all actives have a fitted effect of over 35% in size. In outline: as §1
Experiment [8] is described as follows: Quantitative High-Throughput drug screen in 47 multiple myeloma cell lines against the NCATS MIPE library collection: VP6_DJ cell viability assay (AID 1919867). Also: nearly all actives have a fitted effect of over 40% in size. In outline: as §1
Experiment [9] is described as follows: Quantitative High-Throughput drug screen in 47 multiple myeloma cell lines against the NCATS MIPE library collection: UTMC2_PLB cell viability assay (AID 1919868). Also: nearly all actives have a fitted effect of over 55% in size. The method, boiled down:
as §1

Experiment [10] can be described thus: Quantitative High-Throughput drug screen in 47 multiple myeloma cell lines against the NCATS MIPE library collection: PE2_PLB cell viability assay (AID 1919869). Also: nearly all actives have a fitted effect of over 35% in size. The method, boiled down:
as §1

A short description of experiment [11]: Quantitative High-Throughput drug screen in 47 multiple myeloma cell lines against the NCATS MIPE library collection: RPMI8226_ATCC cell viability assay (AID 1919871). Also: nearly all actives have a fitted effect of over 30% in size. In outline: as §1
Experiment [12] can be described thus: Quantitative High-Throughput drug screen in 47 multiple myeloma cell lines against the NCATS MIPE library collection: KMS11_JCRBsus cell viability assay (AID 1919873). Also: nearly all actives have a fitted effect of over 50% in size. In outline: as §1
Experiment [13] can be described thus: Quantitative High-Throughput drug screen in 47 multiple myeloma cell lines against the NCATS MIPE library collection: KMS28BM_JCRB cell viability assay (AID 1919874). Also: nearly all actives have a fitted effect of over 35% in size. In outline:
as §1

Experiment [14] is described as follows: Quantitative High-Throughput drug screen in 47 multiple myeloma cell lines against the NCATS MIPE library collection: OCIMY7_PLB cell viability assay (AID 1918987). Also: nearly all actives have a fitted effect of over 65% in size. The method, boiled down: as §1
Experiment [15] can be described thus: Quantitative High-Throughput drug screen in 47 multiple myeloma cell lines against the NCATS MIPE library collection: OCIMY5_PLB cell viability assay (AID 1918988). Also: nearly all actives have a fitted effect of over 65% in size. In outline: as §1
The nature of experiment [16]: Quantitative High-Throughput drug screen in 47 multiple myeloma cell lines against the NCATS MIPE library collection: PCM6_Riken cell viability assay (AID 1919870). Also: nearly all actives have a fitted effect of over 30% in size. In outline:
as §1

Experiment [17] in a line: Quantitative High-Throughput drug screen in 47 multiple myeloma cell lines against the NCATS MIPE library collection: OPM2_DSMZ cell viability assay (AID 1919872). Also: nearly all actives have a fitted effect of over 30% in size. The method, boiled down:
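Relative luminescence from CellTiter-Glo served as the viability signal, referenced to DMSO-treated (100%) and cell-free medium (0%) controls. Treatment lasted 48 hours at 37C with 500 cells per well.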

Experiment [18] can be described thus: Quantitative High-Throughput drug screen in 47 multiple myeloma cell lines against the NCATS MIPE library collection: L363_DSMZ cell viability assay (AID 1918984). Also: nearly all actives have a fitted effect of over 40% in size. The method, boiled down: as §1
A short description of experiment [19]: Quantitative High-Throughput drug screen in 47 multiple myeloma cell lines against the NCATS MIPE library collection: U266_ATCC cell viability assay (AID 1919864). Also: nearly all actives have a fitted effect of over 35% in size. In outline:
as §1

The source of these data is PubChem BioAssay (NCATS).

The structures appear in SMILES notation. Records with an inconclusive call do not appear. Unmarked numbers belong to inactive results. Calls of active or inactive are those of the source. Calls follow the shape of the dose curve; as a rule, active = well fitted cell-killing curve with a large enough effect; inconclusive = small, poorly fitted or top-dose-only effect, or effect the other way; inactive = no such curve, though single readings can be large or run the other way.
Potency is read from the fitted curve at half-maximal effect.

The term viability denotes a read-out of living cells in per cent, often relative to untreated cells. For `COc1ncnc(NS(=O)(=O)c2ccc(N)cc2)c1OC`, the Potency entry in [1], in experiment [2], in experiment [3], in experiment [4], in [6] and in [7] was “inactive” throughout. Also, the Potency entry in experiment [8], in experiment [9], in [10], in [11], in experiment [12] and in [13] was “inactive” throughout. Besides, the viability in experiment [5] is 128%.
`S=P(N1CC1)(N1CC1)N1CC1`: the Potency entry in experiment [1], in experiment [2], in experiment [15], in experiment [4], in [10] and in [16] was “inactive” throughout. Moreover, the Potency entry in experiment [11], in experiment [17], in [12] and in experiment [13] was “inactive” in each case. In addition, the Potency in experiment [3] was 0.0012 µM (active); in experiment [14] it was 13.2 µM (active); in experiment [6], 23.5 µM (active). In addition, the viability in experiment [5] is 142%.
As to `C[C@]12C=CC(=O)C=C1CC[C@@H]1[C@@H]2C(=O)C[C@@]2(C)[C@H]1CC[C@]2(O)C(=O)CO`, the Potency entry in experiment [1], in [2], in experiment [3], in experiment [15], in experiment [6] and in experiment [8] was “inactive” in each case. Further, the Potency result in [16], in experiment [11], in experiment [12] and in experiment [13] was “inactive” throughout. In experiment [5], the viability was 141%.
For the molecule `COc1ccc2cc3[n+](cc2c1OC)CCc1cc2c(cc1-3)OCO2`, the Potency is 4.69 µM (active) in experiment [1]; 16.6 µM (active) in experiment [2]; 6.62 µM (active) in experiment [18]; 14.8 µM (active) in experiment [15]; 18.7 µM (active) in experiment [4]; 14.8 µM (active) in experiment [5]. Besides, the Potency in [19] is 9.35 µM (active); in experiment [6], 16.6 µM (active); in experiment [7] it was 16.6 µM (active); in experiment [8] it was 7.43 µM (active); in [9], 3.32 µM (active); in experiment [10], 14.8 µM (active). In [12], the Potency was 3.32 µM (active).
As for `Nc1nc(=S)c2[nH]cnc2[nH]1`, the Potency in experiment [1] was 7.43 µM (active); in [2] it was 8.33 µM (active); in experiment [3] it was 2.96 µM (active); in [14] it was 1.32 µM (active); in [15], 3.72 µM (active); in [4] it was 1.18 µM (active). In addition, the Potency is 5.9 µM (active) in experiment [5]; 8.33 µM (active) in [19]; 1.05 µM (active) in [6]; 0.662 µM (active) in experiment [7]; 1.66 µM (active) in experiment [8]; 5.9 µM (active) in experiment [9]. In addition, the Potency in [10] was 1.66 µM (active); in experiment [11], 4.69 µM (active); in experiment [17], 3.72 µM (active); in [12], 4.18 µM (active); in experiment [13], 5.26 µM (active).
Take `CO[C@@H]1[C@@H](OC(N)=O)[C@@H](O)[C@H](Oc2ccc3c(O)c(NC(=O)c4ccc(O)c(CC=C(C)C)c4)c(=O)oc3c2C)OC1(C)C`: the Potency result in experiment [1] was “inactive”. In addition, the Potency is 4.69 µM (active) in experiment [2]; 1.48 µM (active) in [3]; 5.9 µM (active) in experiment [14]; 8.33 µM (active) in [15]; 5.26 µM (active) in [4]; 6.62 µM (active) in [6]. Also, the Potency was 5.9 µM (active) in experiment [7], 6.62 µM (active) in experiment [10] and 9.35 µM (active) in experiment [13].
As for `O=P(O)(O)C(O)(Cc1cccnc1)P(=O)(O)O`, the Potency result in experiment [1], in experiment [2], in [18], in experiment [15], in experiment [4] and in experiment [6] was “inactive” each time. Besides, the Potency entry in experiment [7], in experiment [8], in experiment [9], in experiment [10], in experiment [16] and in experiment [17] was “inactive” in each case. Moreover, the Potency result in experiment [12] and in experiment [13] was “inactive” in each case.
On to `CC(C)Cn1cnc2c(N)nc3ccccc3c21`, for which the Potency entry in [1], in [8], in experiment [10] and in experiment [17] was “inactive” each time. In addition, the Potency in experiment [2] is 23.5 µM (active); in experiment [18] it was 4.18 µM (active); in experiment [15] it was 16.6 µM (active); in experiment [5], 14.8 µM (active); in experiment [19], 20.9 µM (active); in [13], 14.8 µM (active).
Regarding `Nc1[nH]c(=O)ncc1F`, the Potency entry in [1], in experiment [2], in [18], in experiment [14], in experiment [4] and in [9] was “inactive” throughout. In addition, the Potency entry in experiment [10], in [17], in experiment [12] and in [13] was “inactive” throughout. Moreover, the viability in [5] was 117%. The Potency in [6] was 26.4 µM (active); in [8], 20.9 µM (active).
With `NC(=O)c1cccc(N)c1`, the Potency result in experiment [1], in experiment [2], in [3], in [15], in [4] and in experiment [19] was “inactive” throughout. Further, the Potency result in experiment [10], in [16], in experiment [11], in [17] and in experiment [12] was “inactive” throughout. Also, the Potency in experiment [14] is 4.69 µM (active); in [8] it was 8.33 µM (active). In addition, the viability in [5] is 132%.
For `COc1nc(N)nc2c1ncn2[C@@H]1O[C@H](CO)[C@@H](O)[C@@H]1O`, the Potency result in experiment [1], in [2], in experiment [18], in experiment [15], in experiment [4] and in [6] was “inactive” each time. The Potency entry in experiment [7], in experiment [8], in experiment [10], in experiment [16], in experiment [11] and in [12] was “inactive” throughout. The Potency result in [13] is “inactive”. Moreover, the viability in experiment [5] is 124%. The Potency in experiment [17] was 0.469 µM (active).
For `O=S(=O)(O)CCS`, the Potency entry in experiment [1], in experiment [2], in experiment [3], in [14], in [4] and in experiment [6] was “inactive” in each case. The Potency entry in [7], in [9], in experiment [11], in [17], in experiment [12] and in experiment [13] was “inactive” in each case. Moreover, the viability in [5] was 136%.
With `Cc1ccnc2c1NC(=O)c1cccnc1N2C1CC1`, the Potency entry in [1], in experiment [2], in [18], in experiment [15], in [4] and in experiment [11] was “inactive” in each case. The Potency result in experiment [17], in experiment [12] and in [13] was “inactive” throughout. For the same molecule, the Potency is 23.5 µM (active) in experiment [6], 26.4 µM (active) in experiment [8], 26.4 µM (active) in experiment [10] and 26.4 µM (active) in experiment [16].
Consider `CCCCCCNC(=O)n1cc(F)c(=O)[nH]c1=O`, for which the Potency in [1] is 11.8 µM (active); in [3] it was 8.33 µM (active); in experiment [8], 5.26 µM (active). The Potency result in [2], in experiment [4], in [10], in experiment [17] and in experiment [13] was “inactive” each time.
`CCCOc1ccc(C(=O)OCCN(CC)CC)cc1N`: the Potency result in experiment [1], in [2], in experiment [3], in experiment [15], in experiment [4] and in [6] was “inactive” each time. In addition, the Potency entry in experiment [7], in experiment [9], in [10], in [16], in [11] and in [17] was “inactive” throughout. In experiment [5], the viability was 118%. In addition, the Potency in [8] was 9.35 µM (active); in experiment [12], 14.8 µM (active).
